27 compounds from PubChem BioAssay (NCATS) can be followed below.

Assay [1] addresses Arylsulfatase A (Homo sapiens) (UniProt P15289). Description: qHTS screen for enhancers of Arylsulfatase A (ASA1): LOPAC Validation Assay (AID 720538). Also: potency is read from the fitted curve at half-maximal effect. A digest of the protocol: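 SV40-transformed skin fibroblasts from an MLD patient (ASA-I179S) were treated with compounds for 48h at 37 degree C, then lysed with 0.5mM pNCS final substrate for 14h at room temperature; NaOH stop, fluorescence read (Ex=525 nm; Em=598 nm).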
For orientation: Quantitative high-throughput screening tests each substance at several concentrations.

Assay [2] in a line: qHTS for Activators of Parkin Expression: LOPAC Validation Assay (NLuc Reporter) (AID 720572). A digest of the protocol:
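Parkin promoter-driven FLuc/NLuc neuronal reporter cells; 24 h plating, 7-pt dose response, 24 h at 37 C/5% CO2; FLuc then NanoLuc reagent, 10 min each, luminescence; DMSO/positive control normalized.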

Assay [3] addresses T1, Hexokinase-4 (Homo sapiens) + Glucokinase regulatory protein (Homo sapiens) (UniProt P35557+Q14397). The assay can be described thus: qHTS assay for inhibitors of recombinant human GCK-GKRP interaction: Diaphorase-coupled assay (AID 743205). A digest of the protocol: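 GST-GCK (10 nM) with FLAG-GKRP (10 nM), 5 mM glucose and 0.4 mM ATP in pH 7.6 Hepes; compounds preincubated 20 min with substrate. G6PDH/diaphorase coupling converts resazurin to resorufin, read kinetically (ex 525/em 590 nm) for 30 min.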

Assay [4] concerns the target T1, Hexokinase-4 (Homo sapiens) + Glucokinase regulatory protein (Homo sapiens). The assay can be described thus: qHTS assay for inhibitors of recombinant human GCK-GKRP interaction: ADP-Glo assay (AID 743206). A digest of the protocol:
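GST-GCK and FLAG-GKRP (15 nM each in the dispensed mix, with 2 uM S6P) react with 0.4 mM ATP and 5 mM glucose (final) in Hepes pH 7.6 for 60 min at room temperature. ADP is measured by ADP-Glo luminescence.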

The target is the same in assay [5]. Description: qHTS assay for inhibitors of recombinant human GCK-GKRP interaction: HTRF assay (AID 743207). A digest of the protocol:
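GST-GCK and FLAG-GKRP (5 nM each) were combined with 2 uM S6P in pH 7.1 Hepes/MgCl2/KCl/DTT buffer, then compound and anti-FLAG XL665/anti-GST K antibodies were added. After 60 min at room temperature, HTRF 665/615 nm emission was read.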

Assay [6] can be described thus: qHTS for compounds that reverse cellular toxicity of Amyloid beta (A-beta) peptide in yeast: LOPAC Validation Assay (AID 720559). A digest of the protocol:
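Yeast cells expressing toxic A-beta were combined with pinned compounds in growth medium and incubated 48 hr at 30 C. Growth was read as absorbance at 600 nm and normalized to DMSO and to an equimolar FeCl3/clioquinol positive control.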

Assay [7] in a line: qHTS for Activators of Parkin Expression: LOPAC Validation Assay (FLuc Reporter) (AID 720573). A digest of the protocol:
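Neuronal cell line stably carrying FLuc/NLuc coincidence reporter under Parkin promoter; cells plated 24 h, then compounds added in 7-point dose response for 24 h at 37 C. FLuc luminescence read; normalized to DMSO and positive control (100%).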

Each structure is given as a SMILES string. Inconclusive results are not listed. Calls of active or inactive are those of the source. Calls follow the shape of the dose curve; as a rule, active = well fitted curve in the direction sought with a large enough effect; inconclusive = small, poorly fitted or top-dose-only effect, or another doubt; inactive = no such curve, though single readings can be large; an effect the other way counts as inactive or inconclusive.

Sequence of Arylsulfatase A (Homo sapiens) (P15289 whole entry, looked up): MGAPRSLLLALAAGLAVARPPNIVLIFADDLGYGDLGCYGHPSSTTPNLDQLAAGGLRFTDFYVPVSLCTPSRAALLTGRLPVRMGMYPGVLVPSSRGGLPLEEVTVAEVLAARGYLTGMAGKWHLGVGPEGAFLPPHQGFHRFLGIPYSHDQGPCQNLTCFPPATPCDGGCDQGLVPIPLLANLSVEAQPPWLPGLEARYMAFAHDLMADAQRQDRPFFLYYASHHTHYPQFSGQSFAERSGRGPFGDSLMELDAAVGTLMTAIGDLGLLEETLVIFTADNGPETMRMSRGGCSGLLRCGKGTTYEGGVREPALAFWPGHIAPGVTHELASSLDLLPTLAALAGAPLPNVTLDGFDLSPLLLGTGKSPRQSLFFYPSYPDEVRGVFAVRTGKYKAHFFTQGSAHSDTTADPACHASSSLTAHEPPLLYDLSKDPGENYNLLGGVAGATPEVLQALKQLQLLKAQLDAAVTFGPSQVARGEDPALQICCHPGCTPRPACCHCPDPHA
T1 sequence (P35557 whole entry, looked up): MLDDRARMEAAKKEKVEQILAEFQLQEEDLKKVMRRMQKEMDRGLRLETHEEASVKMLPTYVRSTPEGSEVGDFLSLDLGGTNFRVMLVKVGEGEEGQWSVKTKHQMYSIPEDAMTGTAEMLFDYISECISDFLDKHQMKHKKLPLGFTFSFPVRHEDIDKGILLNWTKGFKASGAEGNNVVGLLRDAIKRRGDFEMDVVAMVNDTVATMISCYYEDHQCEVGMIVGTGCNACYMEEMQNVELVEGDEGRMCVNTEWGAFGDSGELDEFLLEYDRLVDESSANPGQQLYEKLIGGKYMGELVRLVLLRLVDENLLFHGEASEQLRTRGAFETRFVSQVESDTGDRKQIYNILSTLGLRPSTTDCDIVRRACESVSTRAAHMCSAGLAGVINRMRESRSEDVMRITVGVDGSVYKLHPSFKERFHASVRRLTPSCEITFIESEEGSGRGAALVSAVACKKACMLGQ
T1 sequence (Q14397 whole entry, looked up): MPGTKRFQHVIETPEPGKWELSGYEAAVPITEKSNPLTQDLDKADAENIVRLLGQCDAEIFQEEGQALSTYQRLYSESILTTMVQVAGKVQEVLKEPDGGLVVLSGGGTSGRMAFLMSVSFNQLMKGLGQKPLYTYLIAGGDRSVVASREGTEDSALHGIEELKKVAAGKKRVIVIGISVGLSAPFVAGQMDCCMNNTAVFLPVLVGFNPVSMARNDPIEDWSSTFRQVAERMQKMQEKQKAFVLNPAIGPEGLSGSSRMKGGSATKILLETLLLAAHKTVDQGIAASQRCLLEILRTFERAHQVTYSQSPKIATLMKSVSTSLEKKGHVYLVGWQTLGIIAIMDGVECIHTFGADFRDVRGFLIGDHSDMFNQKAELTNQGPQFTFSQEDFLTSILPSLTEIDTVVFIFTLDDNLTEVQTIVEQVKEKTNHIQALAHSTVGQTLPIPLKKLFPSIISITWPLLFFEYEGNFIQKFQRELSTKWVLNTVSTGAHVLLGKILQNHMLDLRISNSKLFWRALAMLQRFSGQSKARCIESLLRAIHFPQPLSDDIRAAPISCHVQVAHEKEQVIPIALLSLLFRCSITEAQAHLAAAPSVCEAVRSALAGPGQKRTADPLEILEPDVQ

Consider `CCCC[N+]1(C)C2CC(OC(=O)[C@H](CO)c3ccccc3)CC1C1OC12` (some centres not stated), for which the Potency entry in assay [1], in assay [2] and in assay [3] was “inactive” throughout. In addition, the result in assay [4] and in assay [5] was inactive.
Regarding `N[C@@H](Cn1oc(=O)[nH]c1=O)C(=O)O`, the call in assay [6], in assay [4] and in assay [5] was inactive. Besides, the Potency entry in assay [2] and in assay [3] was “inactive” each time.
On to `NCCc1c[nH]c2ccc(C(N)=O)cc12`, for which the Potency result in assay [2] and in assay [3] was “inactive” throughout. For the same compound, the result in assay [4] and in assay [5] was inactive.
As to `CC(N)Cc1c[nH]c2ccc(OCc3cccs3)cc12` (configuration not stated), the Potency entry in assay [2] and in assay [3] was “inactive” throughout. For the same compound, the compound was called inactive in assay [7], in assay [4] and in assay [5].
Turning to `CC12NC(Cc3ccccc31)c1ccccc12` (configuration not stated), the Potency entry in assay [1] and in assay [3] was “inactive” each time. The outcome in assay [4] and in assay [5] was inactive.
Take `CCNC(=O)[C@H]1O[C@@H](n2cnc3c(N)ncnc32)[C@H](O)[C@@H]1O`: the compound was classed as inactive in assay [6], in assay [7], in assay [4] and in assay [5]. Besides, the Potency entry in assay [2] and in assay [3] was “inactive” each time.
In the case of `C[N+](C)(C)CC#CCN1CCCC1=O`, the Potency entry in assay [1], in assay [2] and in assay [3] was “inactive” throughout. The result in assay [4] and in assay [5] was inactive.
Turning to `Cc1cc([C@@H]2CCCN2C)on1`, the call in assay [6], in assay [7], in assay [4] and in assay [5] was inactive. The Potency result in assay [2] and in assay [3] was “inactive” throughout.
Regarding `CCCCCCC(C)(C)c1ccc([C@@H]2C[C@H](O)CC[C@H]2CCCO)c(O)c1`, the result in assay [6], in assay [7], in assay [4] and in assay [5] was inactive. Further, the Potency entry in assay [2] and in assay [3] was “inactive” throughout.
As for `Clc1ccc(N2CC3CCC(C2)N3)nn1`, the outcome in assay [6], in assay [7], in assay [4] and in assay [5] was inactive. In addition, the Potency entry in assay [2] and in assay [3] was “inactive” in each case.
As to `NC(=O)c1cc(N2CC2)c([N+](=O)[O-])cc1[N+](=O)[O-]`, the compound was called inactive in assay [6], in assay [7], in assay [4] and in assay [5]. Moreover, the Potency entry in assay [2] and in assay [3] was “inactive” in each case.
In the case of `NNC(=O)c1ccc(O)cc1`, the Potency result in assay [1], in assay [2] and in assay [3] was “inactive” throughout. The result in assay [4] and in assay [5] was inactive.
With `C[N+](C)(C)CCOC(=O)CBr`, the call in assay [6], in assay [7], in assay [4] and in assay [5] was inactive. Moreover, the Potency result in assay [2] and in assay [3] was “inactive” in each case.
Turning to `NCC(O)c1cc(O)c(O)cc1F` (configuration not stated), the outcome in assay [6], in assay [7], in assay [4] and in assay [5] was inactive. Besides, the Potency result in assay [2] and in assay [3] was “inactive” each time.
Turning to `COc1ccc2c(c1)c(CCN1CCOCC1)c(C)n2C(=O)c1cccc(Cl)c1Cl`, the Potency result in assay [2] and in assay [3] was “inactive” throughout. Also, the compound was classed as inactive in assay [7], in assay [4] and in assay [5].
For the compound `CC(N)[C@H](O)c1ccc(O)c(O)c1` (some centres not stated), the compound was classed as inactive in assay [6], in assay [7], in assay [4] and in assay [5]. Besides, the Potency result in assay [2] and in assay [3] was “inactive” each time.
`O=[N+]([O-])c1cc(O)c(O)c([N+](=O)[O-])c1`: the Potency in assay [1] is 19 µM (active). Besides, the Potency entry in assay [2] and in assay [3] was “inactive” each time. The outcome in assay [4] and in assay [5] was inactive.
Consider `CCCN1CCc2cc(O)cc3c2[C@H]1Cc1ccc(O)c(O)c1-3`, for which the compound was called inactive in assay [6], in assay [7], in assay [4] and in assay [5]. For the same compound, the Potency entry in assay [2] and in assay [3] was “inactive” throughout.
On to `CCCN(CCC)CCc1ccc(O)c(O)c1`, for which the result in assay [6], in assay [4] and in assay [5] was inactive. Further, the Potency result in assay [2] and in assay [3] was “inactive” in each case.
Consider `CC(=O)NBr`, for which the result in assay [6], in assay [4] and in assay [5] was inactive. In addition, the Potency entry in assay [2] and in assay [3] was “inactive” throughout.
Take `CC(N)c1cccc(Cl)c1Cl` (configuration not stated): the outcome in assay [6], in assay [7], in assay [4] and in assay [5] was inactive. Also, the Potency entry in assay [2] and in assay [3] was “inactive” in each case.
Consider `C[N+]1(C)C2CCC1CC(OC(=O)c1c[nH]c3ccccc13)C2` (configuration not stated), for which the outcome in assay [6], in assay [4] and in assay [5] was inactive. Also, the Potency entry in assay [2] and in assay [3] was “inactive” in each case.
For `N=C(N)c1ccc(CS(=O)(=O)F)cc1`, the Potency entry in assay [2] and in assay [3] was “inactive” throughout. Besides, the result in assay [7], in assay [4] and in assay [5] was inactive.
For the compound `COc1ccc2[nH]c3c(c2c1)CCNC3`, the Potency entry in assay [1], in assay [2] and in assay [3] was “inactive” throughout. The result in assay [4] and in assay [5] was inactive.
Regarding `N#CCCN`, the outcome in assay [6], in assay [7], in assay [4] and in assay [5] was inactive. Further, the Potency result in assay [2] and in assay [3] was “inactive” in each case.
Consider `CN1CCc2cc(O)cc3c2[C@H]1Cc1ccc(O)c(O)c1-3`, for which the result in assay [6], in assay [7], in assay [4] and in assay [5] was inactive. Further, the Potency result in assay [2] and in assay [3] was “inactive” throughout.
For `Oc1ccc2c3c1O[C@H]1c4[nH]c5ccccc5c4C[C@@]4(O)C(C2)N(CC2CC2)CCC314` (some centres not stated), the Potency entry in assay [3] was “inactive”. Further, the outcome in assay [5] was inactive.
